# Measured values taken from PubChem BioAssay (NCATS).
# Inconclusive results are not listed. Values without a mark were called inactive. The call rests on the fitted dose curve; in most records, active means well fitted cell-killing curve with a large enough effect; inconclusive means small, poorly fitted or top-dose-only effect; inactive means flat fitted curve, though single readings scatter.
# Assay: Cell Viability - LYMP2-020 (AID 986);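 further: cells exposed to compound for 24 h at 37 °C; plate controls were DMSO only for no effect and tetraoctylammonium bromide at 92 µM for full effect; nearly all actives have a fitted effect of over 55% in size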
# Details: series mostly up to 92.2 µM; activity change, negative = viability loss: at the top concentration
# Description: NIH Chemical Genomics Center [NCGC]
# NIH Molecular Libraries Screening Centers Network [MLSCN]
# National Institutes of Environmental Health Sciences [NIEHS]
# National Toxicology Program [NTP]
# We have developed a 1536-well cell-based assay for quantitative high throughput screening (qHTS) against a number of cell lines to determine in vitro cytotoxicity of small molecules. This particular assay uses a human lymphoblastoid cell line (LYMP2-020) purchased from Coriell Institute for Medical Research.
# NCGC Assay Protocol Summary:
# The CellTiter-Glo luminescent cell viability assay (Promega) is a homogeneous method to measure the number of viable cells in culture. The end point readout of this assay is based on quantitation of intracellular ATP, an indicator of metabolic activity, using the luciferase reaction. Luciferase catalyzes the oxidation of beetle Luciferin to oxyluciferin and light in the presence of ATP. The luminescent signal is proportional to amount of ATP present.
# Using the CellTiter-Glo luminescent cell viability assay, the amount of cellular ATP was measured in the lymphoblastoid cell line with complete culture medium following compound treatment for 24 hours. The assay was performed in opaque white Kalypsys 1536-well plates. In the screen, tetraoctylammonium bromide was used as positive control. Library compounds were measured for their ability to cause acute toxicity in the cell line, as reflected by a decrease in intracellular ATP levels, in a concentration-dependent manner. […] AC50 values were determined from concentration-response data modeled with the standard Hill equation.
# qHTS protocol for CellTiter Glo lymphoblastoid cellular assay
# [Step] [Parameter] [Value] [Description]
# 1. Reagent; 5 uL; 2500 lymphoblastoid cells/well
# 2. Time; 5 hr; 37 C incubation
# 4. Controls; 23 nL; Tetraoctylammonium bromide 6.4pM to 92 uM
# 5. Time; 24 hr; 37 C incubation
# 6. Reagent; 5 uL; CellTiter Glo reagent
# 7. Time; 30 min; Room Temperature
# 8. Detection; Luminescence; Viewlux plate reader
# Keywords: cell viability, cytotoxicity, lymphoblastoid cell line, luminescence, NTPHTS, NTPHTS_NCGC, NIEHS, DSSTox, MLSMR, MLSCN, NIH Roadmap, qHTS, NCGC
row,Compound,"activity change, negative = viability loss [%]"
1,c1ccc(Nc2ccc3ccccc3c2)cc1,-9.43
2,CCOC(=O)c1ccccc1N,-0.0627
3,Oc1ccccc1Cl,-1.74
4,Oc1c(Cl)c(Cl)c(Cl)c(Cl)c1Cl,-20
5,c1ccc2c(c1)-c1cccc3cccc-2c13,4.54
6,COC(=O)c1ccccc1C(=O)OC,-7.09
7,CCOc1cc(C=O)ccc1O,5.07
8,O=Cc1ccccc1,-18
9,CC(=O)/C=C/c1ccccc1,-3.55
10,Cc1ccccc1O,-8.08
